# Target: Histone H4 (UniProt P62805)
# Test: cross-link between two proteins; cross-linking mass spectrometry
substance,measurement,value
"ADP/ATP translocase 3, P12236",listed as a hit,yes

# Source: publication PMC9174471
